Assay results: PubChem BioAssay (EPA / NIEHS)
Inconclusive results are not listed. Active and inactive are the calls of the source. How the source made its calls, unless noted: active means hit-call score of the fitted dose curve at least 0.9, where 1 is the maximum; inactive means score below 0.9.

Key:
[1] = target: human Peroxisome Proliferator-activated Receptor delta (PPARd), PPARD (gene 5467) (UniProt Q03181); assay: ATG_PPARd_TRANS: Attagene TRANS-FACTORIAL HepG2 Assay for human Peroxisome Proliferator-activated Receptor delta (PPARd) (AID 2283002; active means hit-call score of the fitted dose curve at least 0.9, where 1 is the maximum)
In short: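 HepG2 cells transiently transfected with GAL4-UAS multiplexed reporter units driven by exogenous chimeric NR-GAL4 proteins; 24 h compound exposure. Reporter mRNA measured by RT-PCR, 6-FAM primer extension, HpaI digestion and capillary electrophoresis; gain of signal fitted relative to DMSO.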

[2] = read-out: Intercellular Adhesion Molecule 1 (ICAM1), ICAM1 (gene 3383); assay: BSK_3C_ICAM1: BioMAP Diversity Plus: 3C Assay for Intercellular Adhesion Molecule 1 (ICAM1) Biomarker Activity (AID 2283003); conditions: primary human endothelial cells (HUVEC); actives raise or lower the signal
In short: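 Using DMSO as baseline, bidirectional curve fitting was applied to ICAM-1 ELISA signals from HUVEC in the 3C system, measured 24 h after compound addition.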

[3] = target: Peroxisome proliferator-activated receptor gamma (Homo sapiens) (UniProt P37231); assay: ATG_PPARg_TRANS: Attagene TRANS-FACTORIAL HepG2 Assay for human Peroxisome Proliferator-activated Receptor-gamma (PPARg) (AID 2283007; active means hit-call score of the fitted dose curve at least 0.9, where 1 is the maximum)
Chain of Peroxisome proliferator-activated receptor gamma (Homo sapiens) (P37231 whole entry, looked up): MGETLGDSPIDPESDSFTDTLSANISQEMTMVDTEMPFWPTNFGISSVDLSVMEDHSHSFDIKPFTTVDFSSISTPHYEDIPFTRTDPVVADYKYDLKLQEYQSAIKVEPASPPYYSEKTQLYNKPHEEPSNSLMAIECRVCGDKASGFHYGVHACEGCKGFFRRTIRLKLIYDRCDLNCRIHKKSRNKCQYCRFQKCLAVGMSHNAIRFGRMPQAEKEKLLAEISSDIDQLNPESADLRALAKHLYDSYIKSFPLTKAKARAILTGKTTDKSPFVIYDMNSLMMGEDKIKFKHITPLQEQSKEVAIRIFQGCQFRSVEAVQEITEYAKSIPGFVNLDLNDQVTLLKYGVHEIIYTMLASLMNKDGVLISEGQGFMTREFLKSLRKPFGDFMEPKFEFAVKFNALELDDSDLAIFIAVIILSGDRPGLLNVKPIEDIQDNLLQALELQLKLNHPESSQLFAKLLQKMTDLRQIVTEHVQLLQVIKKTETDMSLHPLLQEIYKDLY
In short: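 Human hepatoma HepG2, transient MRTU transfection, 24 h treatment. mRNA reporter signal by RT-PCR plus capillary electrophoresis, fluorescence detection; fitted for increase over DMSO negative control.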

[4] = target: human RAR-related Orphan Receptor beta (RORb), RORB (gene 6096) (UniProt Q92753); assay: ATG_RORb_TRANS: Attagene TRANS-FACTORIAL HepG2 Assay for human RAR-related Orphan Receptor beta (RORb) (AID 2283010; active means hit-call score of the fitted dose curve at least 0.9, where 1 is the maximum)
Chain of human RAR-related Orphan Receptor beta (RORb), RORB (gene 6096) (Q92753 whole entry, looked up, the tested form may be a part): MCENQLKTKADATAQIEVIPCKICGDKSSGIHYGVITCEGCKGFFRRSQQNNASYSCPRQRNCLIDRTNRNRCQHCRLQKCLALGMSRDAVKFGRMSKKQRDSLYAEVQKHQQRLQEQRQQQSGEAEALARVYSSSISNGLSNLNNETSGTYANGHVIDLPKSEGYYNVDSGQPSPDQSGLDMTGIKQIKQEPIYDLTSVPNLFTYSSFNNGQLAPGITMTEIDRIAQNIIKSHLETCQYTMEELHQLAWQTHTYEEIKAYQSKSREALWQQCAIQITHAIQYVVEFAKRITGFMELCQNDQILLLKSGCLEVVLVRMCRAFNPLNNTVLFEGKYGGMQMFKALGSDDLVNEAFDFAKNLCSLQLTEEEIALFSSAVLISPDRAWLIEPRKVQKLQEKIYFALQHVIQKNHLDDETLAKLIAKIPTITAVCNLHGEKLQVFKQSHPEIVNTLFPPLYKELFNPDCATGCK
In short: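 Multiplexed transcription-factor reporter assay: HepG2 cells transiently carrying NR-Gal4/GAL4-UAS constructs, 24 h treatment, mRNA quantified by RT-PCR plus capillary electrophoresis fluorescence; activity scored as induction over DMSO.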

[5] = target: Retinoic acid receptor RXR-alpha (Homo sapiens) (UniProt P19793); assay: ATG_RXRa_TRANS: Attagene TRANS-FACTORIAL HepG2 Assay for human Retinoid X Receptor alpha (RXRa) (AID 2283012; active means hit-call score of the fitted dose curve at least 0.9, where 1 is the maximum)
Chain of Retinoic acid receptor RXR-alpha (Homo sapiens) (P19793 whole entry, looked up, the tested form may be a part): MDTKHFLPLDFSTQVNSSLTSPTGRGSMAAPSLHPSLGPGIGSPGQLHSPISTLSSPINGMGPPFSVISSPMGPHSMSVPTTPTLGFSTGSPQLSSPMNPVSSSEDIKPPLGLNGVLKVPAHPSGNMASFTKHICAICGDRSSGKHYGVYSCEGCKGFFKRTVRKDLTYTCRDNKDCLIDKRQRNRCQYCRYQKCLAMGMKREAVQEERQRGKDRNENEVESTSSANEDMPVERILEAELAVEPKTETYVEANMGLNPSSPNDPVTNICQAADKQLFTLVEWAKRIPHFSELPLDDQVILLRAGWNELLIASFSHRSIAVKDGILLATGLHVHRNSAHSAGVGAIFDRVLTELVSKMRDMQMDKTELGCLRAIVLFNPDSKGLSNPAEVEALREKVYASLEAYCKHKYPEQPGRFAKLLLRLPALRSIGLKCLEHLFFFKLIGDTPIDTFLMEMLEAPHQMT
In short: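 Chimeric NR-GAL4 trans-activation in HepG2, 24 h treatment; reporter transcripts quantified by fluorescence on capillary electrophoresis, analysed for upward change from DMSO.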

[6] = read-out: E-selectin (Homo sapiens) (UniProt P16581); assay: BSK_3C_Eselectin: BioMAP Diversity Plus: 3C Assay for Eselectin Biomarker Activity (AID 2283015); conditions: primary human endothelial cells (HUVEC); actives raise or lower the signal
In short: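 Human vascular endothelium from umbilical vein is exposed to test chemicals for 24 h. E-selectin levels are read by ELISA and compared with DMSO controls.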

[7] = read-out: Interleukin-1 alpha (IL1a), IL1A (gene 3552); assay: BSK_BE3C_IL1a: BioMAP Diversity Plus: BE3C Assay for Interleukin-1 alpha (IL1a) Biomarker Activity (AID 2283016); conditions: primary human bronchial epithelial cells; actives raise or lower the signal
In short: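 Measured in human lung primary bronchial epithelial cells: IL-1a by ELISA at 24 h after dosing, with bidirectional fitting against DMSO.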

[8] = read-out: Monocyte Chemoattractant Protein-1 (MCP1), CCL2 (gene 6347); assay: BSK_3C_MCP1: BioMAP Diversity Plus: 3C Assay for Monocyte Chemoattractant Protein-1 (MCP1) Biomarker Activity (AID 2283017); conditions: primary human endothelial cells (HUVEC); actives raise or lower the signal
In short: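 Endothelial cells from human umbilical vein are dosed with chemical, cultured 24 h, then assayed for MCP-1 by ELISA; both increases and decreases are modelled against DMSO controls.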

[9] = read-out: Monocyte Chemoattractant Protein-1 (MCP1), CCL2 (gene 6347); assay: BSK_4H_MCP1: BioMAP Diversity Plus: 4H Assay for Monocyte Chemoattractant Protein-1 (MCP1) Biomarker Activity (AID 2283018); conditions: primary human endothelial cells (HUVEC); actives raise or lower the signal
In short: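 Primary human umbilical vein endothelium is exposed to chemical for 24 h before MCP-1 is assayed by ELISA. Concentration-response fitted bidirectionally relative to DMSO.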

[10] = read-out: Human Leukocyte Antigen - DR isotype (HLADR), HLA-DRA (gene 3122); assay: BSK_3C_HLADR: BioMAP Diversity Plus: 3C Assay for Human Leukocyte Antigen - DR isotype (HLADR) Biomarker Activity (AID 2283019); conditions: primary human endothelial cells (HUVEC); actives raise or lower the signal
In short: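 Endothelial cells from human umbilical vein are treated with test chemical; after 24 h, HLA-DR levels are measured by ELISA. Data are fitted in both directions using DMSO as the baseline.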

[11] = read-out: Interleukin-8 (IL8), CXCL8 (gene 3576); assay: BSK_3C_IL8: BioMAP Diversity Plus: 3C Assay for Interleukin-8 (IL8) Biomarker Activity (AID 2283020); conditions: primary human endothelial cells (HUVEC); actives raise or lower the signal
In short: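 Using DMSO-treated wells as the baseline, bidirectional curve fitting was applied to ELISA-measured IL-8 from human umbilical vein endothelial cultures sampled 24 h after compound addition.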

[12] = read-out: Monokine induced gamma interferon (MIG), CXCL9 (gene 4283); assay: BSK_3C_MIG: BioMAP Diversity Plus: 3C Assay for Monokine induced gamma interferon (MIG) Biomarker Activity (AID 2283021); conditions: primary human endothelial cells (HUVEC); actives raise or lower the signal;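 on AC50: MIG protein level measured by immunoassay in the treated endothelial cultures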
In short: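 ELISA-measured MIG in dosed HUVEC 3C cultures at 24 h, analysed by bidirectional fitting with DMSO defining baseline activity.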

[13] = BSK_3C_Proliferation: Cell Proliferation Assessment in the BioMAP Diversity Plus: 3C Assay (AID 2283006); conditions: primary human endothelial cells (HUVEC);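 on AC50: potency may reflect either rise or fall in cell number versus DMSO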
In short: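 Measured here: sulforhodamine B (0.1%) staining of TCA-fixed sub-confluent umbilical vein endothelial cultures 48 h post-dosing, absorbance 560 nm. DMSO served as negative control and baseline; both signal gain and loss were modelled.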

[14] = target: Nuclear receptor subfamily 1 group I member 2 (Homo sapiens) (UniProt O75469); assay: ATG_PXR_TRANS: Attagene TRANS-FACTORIAL HepG2 Assay for human Pregnane X Receptor (PXR) (AID 2283008; active means hit-call score of the fitted dose curve at least 0.9, where 1 is the maximum)
Chain of Nuclear receptor subfamily 1 group I member 2 (Homo sapiens) (O75469 whole entry, looked up, the tested form may be a part): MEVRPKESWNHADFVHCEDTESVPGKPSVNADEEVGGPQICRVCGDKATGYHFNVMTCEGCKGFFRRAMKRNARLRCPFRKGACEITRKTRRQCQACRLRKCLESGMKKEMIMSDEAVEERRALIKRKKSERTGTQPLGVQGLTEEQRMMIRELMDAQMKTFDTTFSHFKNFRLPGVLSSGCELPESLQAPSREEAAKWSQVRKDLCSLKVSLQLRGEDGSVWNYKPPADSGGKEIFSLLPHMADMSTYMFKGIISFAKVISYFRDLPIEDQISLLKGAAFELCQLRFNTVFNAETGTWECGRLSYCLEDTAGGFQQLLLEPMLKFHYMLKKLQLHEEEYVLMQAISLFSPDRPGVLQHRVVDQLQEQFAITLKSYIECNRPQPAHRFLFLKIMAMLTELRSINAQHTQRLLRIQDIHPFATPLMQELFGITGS
In short: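 Trans-factorial format: exogenous NR-Gal4 fusion activity, not endogenous factor, in transfected human HepG2 liver cells. After 24 h dosing, RNA isolated, reverse-transcribed, amplified and resolved by capillary electrophoresis; induction scored versus DMSO.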

[15] = target: human RAR-related Orphan Receptor gamma (RORg), RORC (gene 6097) (UniProt P51449); assay: ATG_RORg_TRANS: Attagene TRANS-FACTORIAL HepG2 Assay for human RAR-related Orphan Receptor gamma (RORg) (AID 2283011; active means hit-call score of the fitted dose curve at least 0.9, where 1 is the maximum)
Chain of human RAR-related Orphan Receptor gamma (RORg), RORC (gene 6097) (P51449 whole entry, looked up, the tested form may be a part): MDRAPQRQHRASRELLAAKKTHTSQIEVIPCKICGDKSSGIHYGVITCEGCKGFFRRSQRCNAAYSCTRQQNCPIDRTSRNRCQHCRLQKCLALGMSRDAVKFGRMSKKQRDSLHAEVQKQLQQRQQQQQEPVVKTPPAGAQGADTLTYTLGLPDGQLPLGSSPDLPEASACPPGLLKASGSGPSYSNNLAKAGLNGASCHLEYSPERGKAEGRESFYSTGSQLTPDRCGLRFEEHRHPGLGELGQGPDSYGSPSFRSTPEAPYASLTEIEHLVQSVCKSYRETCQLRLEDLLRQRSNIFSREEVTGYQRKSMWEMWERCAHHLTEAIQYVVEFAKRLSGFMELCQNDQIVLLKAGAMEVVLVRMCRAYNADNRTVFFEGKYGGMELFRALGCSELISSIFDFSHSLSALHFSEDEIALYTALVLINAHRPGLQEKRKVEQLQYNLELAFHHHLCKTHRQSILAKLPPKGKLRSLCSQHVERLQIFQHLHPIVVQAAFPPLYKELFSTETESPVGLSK
In short: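 Activity is scored as increase in GAL4-UAS reporter mRNA over DMSO, detected by fluorescent RT-PCR and capillary electrophoresis in HepG2 cells transiently expressing a RORg-Gal4 chimera, 24 h after dosing.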

[16] = target: human Vitamin D Receptor (VDR), VDR (gene 7421) (UniProt P11473); assay: ATG_VDR_TRANS: Attagene TRANS-FACTORIAL HepG2 Assay for human Vitamin D Receptor (VDR) (AID 2283022; active means hit-call score of the fitted dose curve at least 0.9, where 1 is the maximum)
Chain of human Vitamin D Receptor (VDR), VDR (gene 7421) (P11473 whole entry, looked up, the tested form may be a part): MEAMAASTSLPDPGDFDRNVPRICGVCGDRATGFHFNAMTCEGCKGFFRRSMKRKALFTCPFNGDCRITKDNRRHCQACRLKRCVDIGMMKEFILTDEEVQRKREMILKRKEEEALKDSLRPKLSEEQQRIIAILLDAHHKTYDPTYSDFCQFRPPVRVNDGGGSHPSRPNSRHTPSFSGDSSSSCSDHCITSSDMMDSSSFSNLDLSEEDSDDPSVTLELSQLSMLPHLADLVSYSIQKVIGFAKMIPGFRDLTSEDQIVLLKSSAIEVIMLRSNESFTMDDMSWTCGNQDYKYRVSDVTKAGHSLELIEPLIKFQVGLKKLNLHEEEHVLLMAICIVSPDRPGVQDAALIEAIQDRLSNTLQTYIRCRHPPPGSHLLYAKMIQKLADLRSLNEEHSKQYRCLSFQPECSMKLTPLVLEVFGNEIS
In short: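 Fluorescence of labelled reporter cDNA fragments, resolved by capillary electrophoresis, gives mRNA induction after 24 h treatment of HepG2 cells carrying transfected Gal4-fusion reporter units. Activity is fitted in the positive direction with DMSO as baseline.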

[17] = target: human Retinoid X Receptor beta (RXRb), RXRB (gene 6257) (UniProt P28702); assay: ATG_RXRb_TRANS: Attagene TRANS-FACTORIAL HepG2 Assay for human Retinoid X Receptor beta (RXRb) (AID 2283013; active means hit-call score of the fitted dose curve at least 0.9, where 1 is the maximum)
Chain of human Retinoid X Receptor beta (RXRb), RXRB (gene 6257) (P28702 whole entry, looked up, the tested form may be a part): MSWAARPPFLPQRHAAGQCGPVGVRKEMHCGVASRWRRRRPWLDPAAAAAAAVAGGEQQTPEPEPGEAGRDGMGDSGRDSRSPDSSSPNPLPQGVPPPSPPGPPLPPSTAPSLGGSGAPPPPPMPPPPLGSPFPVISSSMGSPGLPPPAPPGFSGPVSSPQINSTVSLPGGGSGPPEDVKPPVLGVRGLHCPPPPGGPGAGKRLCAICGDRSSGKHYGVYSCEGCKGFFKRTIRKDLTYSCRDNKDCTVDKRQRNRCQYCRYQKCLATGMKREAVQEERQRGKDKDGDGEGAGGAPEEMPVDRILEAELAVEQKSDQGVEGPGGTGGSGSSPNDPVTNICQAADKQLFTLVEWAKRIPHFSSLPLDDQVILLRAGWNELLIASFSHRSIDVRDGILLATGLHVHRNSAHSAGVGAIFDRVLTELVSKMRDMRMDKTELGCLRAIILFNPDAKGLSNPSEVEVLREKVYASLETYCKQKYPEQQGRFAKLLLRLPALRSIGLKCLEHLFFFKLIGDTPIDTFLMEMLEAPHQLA
In short: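 After a 24 h incubation with test chemical, transfected HepG2 cells carrying NR-Gal4 fusions and GAL4-UAS reporter transcription units yield RNA whose reporter cDNA is FAM-labelled, HpaI-cut and sized by capillary electrophoresis; increases over DMSO are scored.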

[18] = target: human Thyroid Receptor alpha (THRa1), THRA (gene 7067) (UniProt P10827); assay: ATG_THRa1_TRANS: Attagene TRANS-FACTORIAL HepG2 Assay for human Thyroid Receptor alpha (THRa1) (AID 2283014; active means hit-call score of the fitted dose curve at least 0.9, where 1 is the maximum)
Chain of human Thyroid Receptor alpha (THRa1), THRA (gene 7067) (P10827 whole entry, looked up, the tested form may be a part): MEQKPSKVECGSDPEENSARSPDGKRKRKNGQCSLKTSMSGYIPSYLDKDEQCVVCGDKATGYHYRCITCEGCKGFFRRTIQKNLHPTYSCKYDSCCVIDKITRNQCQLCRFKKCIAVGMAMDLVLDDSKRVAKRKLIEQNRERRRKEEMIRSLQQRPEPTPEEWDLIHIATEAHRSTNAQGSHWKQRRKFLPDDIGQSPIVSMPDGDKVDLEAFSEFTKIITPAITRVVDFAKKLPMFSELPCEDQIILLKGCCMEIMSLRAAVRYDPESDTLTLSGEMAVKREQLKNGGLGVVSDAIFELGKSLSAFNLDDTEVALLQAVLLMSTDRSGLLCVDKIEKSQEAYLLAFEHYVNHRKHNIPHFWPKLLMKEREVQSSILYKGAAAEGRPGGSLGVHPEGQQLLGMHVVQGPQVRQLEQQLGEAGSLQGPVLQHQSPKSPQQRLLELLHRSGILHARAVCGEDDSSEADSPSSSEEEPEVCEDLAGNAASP
In short: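 First, HepG2 cells receive multiple GAL4-UAS reporter units and the chimeric receptor. They are then dosed for 24 h, after which RNA is reverse-transcribed, amplified, labelled, HpaI-cut and sized by capillary electrophoresis; gain relative to DMSO is scored.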

[19] = target: Retinoic acid receptor alpha (Homo sapiens) (UniProt P10276); assay: ATG_RARa_TRANS: Attagene TRANS-FACTORIAL HepG2 Assay for human Retinoic Acid Receptor alpha (RARa) (AID 2283005; active means hit-call score of the fitted dose curve at least 0.9, where 1 is the maximum)
Chain of Retinoic acid receptor alpha (Homo sapiens) (P10276 whole entry, looked up, the tested form may be a part): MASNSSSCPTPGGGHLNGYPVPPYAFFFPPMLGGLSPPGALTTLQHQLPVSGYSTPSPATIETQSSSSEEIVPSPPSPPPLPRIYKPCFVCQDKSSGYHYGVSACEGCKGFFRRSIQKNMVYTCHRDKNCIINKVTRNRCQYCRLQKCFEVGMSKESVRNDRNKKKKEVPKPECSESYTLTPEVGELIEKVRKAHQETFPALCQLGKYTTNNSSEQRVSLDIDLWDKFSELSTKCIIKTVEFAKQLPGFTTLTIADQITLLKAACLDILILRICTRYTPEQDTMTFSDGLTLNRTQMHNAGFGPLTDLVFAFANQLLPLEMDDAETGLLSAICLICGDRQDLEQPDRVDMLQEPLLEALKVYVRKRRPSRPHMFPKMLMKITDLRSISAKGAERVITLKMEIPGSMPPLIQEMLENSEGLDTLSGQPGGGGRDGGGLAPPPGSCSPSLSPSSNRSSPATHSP
In short: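 HepG2 transiently transfected with multiplex GAL4-UAS reporter units including a human RARa–GAL4 chimera; 24 h compound exposure. Reporter mRNA quantified by RT-PCR, 6-FAM labeling and capillary electrophoresis; gain of signal versus DMSO.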

[20] = target: human Retinoic Acid Receptor beta (RARb), RARB (gene 5915) (UniProt P10826); assay: ATG_RARb_TRANS: Attagene TRANS-FACTORIAL HepG2 Assay for human Retinoic Acid Receptor beta (AID 2283004; active means hit-call score of the fitted dose curve at least 0.9, where 1 is the maximum)
In short: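 HepG2, transient MRTU transfection, NR–Gal4 chimera, 24 h treatment; RT-PCR plus CE fluorescence detection of reporter mRNA; gain of signal vs DMSO.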

Measured: AC50

Chain of E-selectin (Homo sapiens) (P16581 whole entry, looked up): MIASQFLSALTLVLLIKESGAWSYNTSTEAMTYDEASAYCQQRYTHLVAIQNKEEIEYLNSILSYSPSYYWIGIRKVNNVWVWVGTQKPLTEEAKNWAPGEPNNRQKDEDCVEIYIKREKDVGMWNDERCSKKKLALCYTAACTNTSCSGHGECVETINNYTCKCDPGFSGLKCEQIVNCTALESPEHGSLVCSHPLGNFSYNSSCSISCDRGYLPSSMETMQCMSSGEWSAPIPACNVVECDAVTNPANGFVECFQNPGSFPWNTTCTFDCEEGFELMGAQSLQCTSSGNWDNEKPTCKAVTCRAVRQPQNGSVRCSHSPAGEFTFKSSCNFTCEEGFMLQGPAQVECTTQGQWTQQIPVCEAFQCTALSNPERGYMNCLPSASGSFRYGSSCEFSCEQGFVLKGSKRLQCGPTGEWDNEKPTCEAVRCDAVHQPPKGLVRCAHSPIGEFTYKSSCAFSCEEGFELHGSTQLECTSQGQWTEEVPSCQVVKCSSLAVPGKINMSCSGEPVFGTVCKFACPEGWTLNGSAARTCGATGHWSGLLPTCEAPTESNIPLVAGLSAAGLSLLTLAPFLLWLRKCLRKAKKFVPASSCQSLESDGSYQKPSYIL

O=C(O)c1cc(N=Nc2ccc(S(=O)(=O)Nc3ccccn3)cc2)ccc1O
active: [3] 57.4 µM
not listed: [13] | [14] | [15] | [16] | [17] | [18] | [19] | [20]
inactive: all other assays above

COCCOc1cc2cc(C(=O)NC3CCN(C(C)C)CC3)n(CC(=O)Nc3ccc(Cl)cn3)c2cn1
not listed: [1] | [3] | [15] | [16] | [17] | [18] | [19] | [20]
inactive: all other assays above

C=CC(=C)CCC=C(C)C
active: [3] 100 µM
not listed: [1] | [4] | [5] | [17] | [18] | [19] | [20]
inactive: all other assays above

Cn1c(=O)c2c(ncn2C)n(C)c1=O
not listed: [1] | [3] | [15] | [16] | [18] | [19] | [20]
inactive: all other assays above

CC(C)(O)c1coc(S(=O)(=O)NC(=O)Nc2c3c(cc4c2CCC4)CCC3)c1
active: [3] 44.9 µM | [14] 19.3 µM
not listed: [1] | [5] | [17] | [19] | [20]
inactive: all other assays above

CCCC(=O)OCC
inactive: [2] | [13] | [3] | [6] | [7] | [8] | [9] | [10] | [11] | [12] | [16]

Nc1nc2ncc(CNc3ccc(C(=O)N[C@@H](CCC(=O)O)C(=O)O)cc3)nc2c(=O)[nH]1
not listed: [1] | [3] | [13] | [14] | [17] | [19] | [20]
inactive: all other assays above

CCCCCCc1ccc(O)cc1O
inactive: [14] | [16]
active: [13] 30.2 µM | [3] 31.2 µM | [17] 24.2 µM | [6] 30.8 µM | [7] 33 µM | [8] 32.5 µM | [9] 16.2 µM | [10] 39 µM | [11] 32.4 µM | [12] 3.97 µM

C1N2CN3CN1CN(C2)C3
not listed: [1] | [4] | [15] | [17] | [20]
inactive: all other assays above

CCCCC(CC)COC(=O)c1ccc(C(=O)OCC(CC)CCCC)cc1 (configuration not stated)
not listed: [1] | [3] | [5] | [13] | [14] | [16] | [17] | [20]
inactive: all other assays above

CC(C)=CCCC(C)CCO (configuration not stated)
active: [3] 42.6 µM
not listed: [1] | [5] | [13] | [15] | [16] | [17] | [18] | [19]
inactive: all other assays above

O=C(NS(=O)(=O)/C=C/c1ccccc1)c1ccc(F)cc1Cl
active: [13] 6.4 µM | [3] 22.3 µM | [14] 16.2 µM
not listed: [1] | [15] | [16] | [19] | [20]
inactive: all other assays above

CC[C@H](C)C(=O)O[C@H]1C[C@@H](C)C=C2C=C[C@H](C)[C@H](CC[C@@H]3C[C@@H](O)CC(=O)O3)[C@H]21
inactive: [3] | [17] | [12] | [16]
active: [2] 36.8 µM | [13] 13.6 µM | [14] 2.51 µM | [6] 31.6 µM | [7] 33.6 µM | [8] 24 µM | [9] 1.98 µM | [10] 31.5 µM | [11] 25.5 µM

CCCCCCCCO
not listed: [1] | [4] | [13] | [15] | [17] | [18] | [19]
inactive: all other assays above

COC(=O)CC(=O)OC
inactive: [2] | [13] | [5] | [6] | [7] | [8] | [9] | [10] | [11] | [12] | [16]
